Measurements from PubChem BioAssay (EPA / NIEHS).
Values joined by “and” are separate entries in the source; they are usually repeats but may differ in a detail not shown here. Equal entries are not always repeated. More than one record can exist for a structure, and the calls need not agree. Active and inactive are the calls of the source. How the source made its calls: active means hit-call score of the fitted dose curve at least 0.9, where 1 is the maximum; inactive means score below 0.9.

How the values were obtained:
[1] = CEETOX_H295R_ANDR: CeeTox H295R High-throughput Steroidogenesis Assay for Androstenedione (ANDR) (AID 2283436); conditions: actives raise or lower the signal
Procedure, shortened: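 Read-out is androstenedione secreted into medium, measured by tandem mass spectrometry after liquid-liquid extraction. Cells were H295R, dosed for 48 h per modified OECD 456; activity fitted in both directions relative to DMSO.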

[2] = CEETOX_H295R_CORTIC: CeeTox H295R High-throughput Steroidogenesis Assay for Corticosterone (CORTIC) (AID 2283437); conditions: actives raise or lower the signal;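 further: corticosterone secreted into medium quantified by mass spectrometry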;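 on AC50: human H295R adrenal cells prestimulated with forskolin before chemical exposure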
Procedure, shortened: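 Corticosterone secreted into medium is measured by reverse-phase HPLC with tandem MS following liquid-liquid extraction. Cells are forskolin-stimulated (10 uM, 48 h) before 48 h test exposure; activity fitted in both directions against DMSO.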

[3] = CEETOX_H295R_CORTISOL: CeeTox H295R High-throughput Steroidogenesis Assay for Cortisol (AID 2283438); conditions: actives raise or lower the signal;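 further: cortisol secreted into medium quantified by LC-MS/MS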
Procedure, shortened: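 Human adrenocortical H295R cells (passage ≤10) received test chemicals for 48 h after forskolin priming. Secreted cortisol was measured by LC-MS/MS.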

[4] = CEETOX_H295R_DOC: CeeTox H295R High-throughput Steroidogenesis Assay for DOC (AID 2283439); conditions: actives raise or lower the signal
Procedure, shortened: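 Secreted DOC was quantified from H295R media by HPLC-MS/MS after 48 h chemical exposure following 48 h forskolin (10 uM) prestimulation. Values were fitted in both directions relative to DMSO, the negative control and baseline.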

[5] = CEETOX_H295R_ESTRADIOL: CeeTox H295R High-throughput Steroidogenesis Assay for Estradiol (AID 2283440); conditions: actives raise or lower the signal;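 further: estradiol secreted into medium quantified by LC-MS/MS after dansyl derivatisation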
Procedure, shortened: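 H295R cells pre-stimulated 48 h with 10 uM forskolin, then exposed 48 h to chemical in 0.1% DMSO. Medium estradiol quantified by MTBE extraction, dansyl derivatisation and HPLC-MS/MS; bidirectional fit versus DMSO; MTT viability required >/=70%.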

[6] = CEETOX_H295R_ESTRONE: CeeTox H295R High-throughput Steroidogenesis Assay for Estrone (AID 2283441); conditions: actives raise or lower the signal;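 further: estrone secreted into medium measured by LC-MS/MS after dansyl derivatization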;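 on AC50: human adrenal H295R cells prestimulated with forskolin for two days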
Procedure, shortened: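 H295R cells; 48 h forskolin (10 uM) prestimulation; 48 h compound exposure, 0.1% DMSO final. Medium estrone: MTBE extraction, dansyl derivatization, HPLC-MS/MS. Bidirectional fit vs DMSO.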

[7] = CEETOX_H295R_PROG: CeeTox H295R High-throughput Steroidogenesis Assay for Progesterone (PROG) (AID 2283442); conditions: actives raise or lower the signal;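 on AC50: human H295R adrenal cells primed with 10 µM forskolin before dosing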
Procedure, shortened: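 H295R adrenal cells prestimulated 48 h with 10 uM forskolin, then exposed 48 h to test chemical in 0.1% DMSO. Progesterone in medium quantified by HPLC-MS/MS after MTBE extraction; viability checked by MTT in same wells.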

[8] = read-out: Tumor necrosis factor receptor superfamily member 6 (Homo sapiens) (UniProt P25445); experiment: LTEA_HepaRG_FAS: Life Technologies and Expression Analysis (LTEA) Assay for Fas cell surface death receptor (FAS) using HepaRG (AID 2283447); conditions: mRNA level, 48 h; actives raise or lower the signal
Procedure, shortened: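 FAS transcript level was measured by TaqMan qRT-PCR against three housekeeping genes after 48 h chemical exposure. Cells were HepaRG, 0.5% DMSO vehicle, with a top concentration of 100 uM and half-log dilutions over eight points, in duplicate.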

[9] = read-out: Cyclin Dependent Kinase Inhibitor 1A (CDKN1A), CDKN1A (gene 1026); experiment: LTEA_HepaRG_CDKN1A: Life Technologies and Expression Analysis (LTEA) Assay for Cyclin Dependent Kinase Inhibitor 1A (CDKN1A) using HepaRG (AID 2283450); conditions: mRNA level, 48 h; actives raise or lower the signal
Procedure, shortened: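 Differentiated HepaRG cells in serum-free induction medium, exposed 48 h in duplicate to eight half-log concentrations up to 100 uM in 0.5% DMSO. mRNA measured by TaqMan qRT-PCR, normalized to ACTB, GAPDH, POLR2A; bidirectional fit versus DMSO.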

[10] = read-out: Cyclin D1 (CCND1), CCND1 (gene 595); experiment: LTEA_HepaRG_CCND1: Life Technologies and Expression Analysis (LTEA) Assay for Cyclin D1 (CCND1) using HepaRG (AID 2283451); conditions: mRNA level, 48 h; actives raise or lower the signal;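 on AC50: differentiated human HepaRG liver cells in serum-free induction medium; TaqMan qRT-PCR transcript level normalised to ACTB GAPDH and POLR2A housekeeping genes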
Procedure, shortened: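 Differentiated HepaRG cells exposed 48 h in serum-free induction medium to eight half-log concentrations from 100 uM top, 0.5% DMSO, duplicates. CCND1 mRNA measured by Fluidigm TaqMan qRT-PCR, normalised to ACTB, GAPDH, POLR2A; bidirectional fit.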

[11] = read-out: catalase (CAT), CAT (gene 847); experiment: LTEA_HepaRG_CAT: Life Technologies and Expression Analysis (LTEA) Assay for catalase (CAT) using HepaRG (AID 2283452); conditions: mRNA level, 48 h; actives raise or lower the signal;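 on AC50: TaqMan qRT-PCR signal normalized to ACTB GAPDH and POLR2A housekeeping genes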
Procedure, shortened: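 Expression of CAT was quantified by TaqMan qRT-PCR with ACTB/GAPDH/POLR2A normalization after 48 h chemical exposure of HepaRG. Eight-point half-log series, top 100 uM, in 0.5% DMSO; gain or loss fitted against vehicle.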

[12] = read-out: flavin-containing dimethylaniline monooxygenases 3 (FMO3), FMO3 (gene 2328); experiment: LTEA_HepaRG_FMO3: Life Technologies and Expression Analysis (LTEA) Assay for flavin-containing dimethylaniline monooxygenases 3 (FMO3) using HepaRG (AID 2283453); conditions: mRNA level, 48 h; actives raise or lower the signal;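 on AC50: differentiated human HepaRG liver cells in serum-free induction medium; FMO3 transcript by TaqMan qRT-PCR normalized to ACTB GAPDH and POLR2A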
Procedure, shortened: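 HepaRG, 48 h exposure, 8-pt half-log series from 100 uM, 0.5% DMSO vehicle, duplicates; FMO3 transcript by Fluidigm TaqMan qRT-PCR, housekeeping-normalized; gain/loss fit vs DMSO.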

[13] = read-out: CFLAR gene, CFLAR (gene 8837); experiment: LTEA_HepaRG_CFLAR: Life Technologies and Expression Analysis (LTEA) Assay for CFLAR gene using HepaRG (AID 2283455); conditions: mRNA level, 48 h; actives raise or lower the signal
Procedure, shortened: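 HepaRG, 48 h exposure, 8-pt conc-response (100 uM top, half-log), 0.5% DMSO vehicle, duplicates. CFLAR expression by qRT-PCR; ACTB/GAPDH/POLR2A normalization; gain or loss fit vs DMSO baseline.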

[14] = read-out: Forkhead box O1 (FOXO1), FOXO1 (gene 2308); experiment: LTEA_HepaRG_FOXO1: Life Technologies and Expression Analysis (LTEA) Assay for Forkhead box O1 (FOXO1) using HepaRG (AID 2283456); conditions: mRNA level, 48 h; actives raise or lower the signal
Procedure, shortened: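 Readout is FOXO1 transcript level by multiplexed qRT-PCR against three housekeeping genes, curve-fitted in both directions relative to 0.5% DMSO vehicle. Human HepaRG cultures received chemicals for 48 h, up to 100 uM in half-log steps.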

[15] = CEETOX_H295R_TESTO: CeeTox H295R High-throughput Steroidogenesis Assay for Testosterone (TESTO) (AID 2283457); conditions: actives raise or lower the signal;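 on AC50: cells exposed to chemicals for 48 h before medium collection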
Procedure, shortened: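 H295R adrenal cells, passage ≤10, exposed to chemicals for 48 h. Testosterone in medium measured by MTBE extraction and HPLC-MS/MS against a 7-point standard curve. Bidirectional fit versus DMSO; MTT viability checked in the same wells.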

[16] = read-out: growth arrest and DNA damage 45 (GADD45A), GADD45A (gene 1647); experiment: LTEA_HepaRG_GADD45A: Life Technologies and Expression Analysis (LTEA) Assay for growth arrest and DNA damage 45 (GADD45A) using HepaRG (AID 2283458); conditions: mRNA level, 48 h; actives raise or lower the signal
Procedure, shortened: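 Human HepaRG liver cells are treated in duplicate for 48 h with chemicals in 0.5% DMSO, highest concentration 100 uM. Expression is read by qRT-PCR and analyzed in both directions against vehicle.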

[17] = read-out: Forkhead box O3 (FOXO3), FOXO3 (gene 2309); experiment: LTEA_HepaRG_FOXO3: Life Technologies and Expression Analysis (LTEA) Assay for Forkhead box O3 (FOXO3) using HepaRG (AID 2283459); conditions: mRNA level, 48 h; actives raise or lower the signal
Procedure, shortened: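 HepaRG, 48 h post-dose; 8 conc., half-log from 100 uM, 0.5% DMSO, duplicates; serum-free induction medium. Readout: FOXO3 mRNA, TaqMan qRT-PCR, housekeeping-normalized. Bidirectional curve fit vs DMSO baseline.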

[18] = read-out: ABC Transporter (ABCB1), ABCB1 (gene 5243); experiment: LTEA_HepaRG_ABCB1: Life Technologies and Expression Analysis (LTEA) Assay for ABC Transporter (ABCB1) using HepaRG (AID 2283460); conditions: mRNA level, 48 h; actives raise or lower the signal
Procedure, shortened: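 Expression of ABCB1 was quantified by qRT-PCR against three housekeeping genes after human HepaRG cultures received test chemicals for 48 hours. Concentrations spanned eight half-log steps topping at 100 uM in 0.5% DMSO; gain or loss of signal was fitted relative to vehicle.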

[19] = read-out: Fatty acid synthase (Homo sapiens) (UniProt P49327); experiment: LTEA_HepaRG_FASN: Life Technologies and Expression Analysis (LTEA) Assay for Fatty Acid Synthase (FASN) using HepaRG (AID 2283448); conditions: mRNA level, 48 h; actives raise or lower the signal;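 on AC50: differentiated human HepaRG liver cells in serum-free induction medium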
Procedure, shortened: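 Transcript-level assay: HepaRG liver cells are treated for 48 h across an eight-point range topping at 100 uM, and FASN mRNA, normalized to three housekeeping genes, is compared with DMSO controls in both directions.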

Measured: AC50

Chain of Fatty acid synthase (Homo sapiens) (P49327 whole entry, looked up): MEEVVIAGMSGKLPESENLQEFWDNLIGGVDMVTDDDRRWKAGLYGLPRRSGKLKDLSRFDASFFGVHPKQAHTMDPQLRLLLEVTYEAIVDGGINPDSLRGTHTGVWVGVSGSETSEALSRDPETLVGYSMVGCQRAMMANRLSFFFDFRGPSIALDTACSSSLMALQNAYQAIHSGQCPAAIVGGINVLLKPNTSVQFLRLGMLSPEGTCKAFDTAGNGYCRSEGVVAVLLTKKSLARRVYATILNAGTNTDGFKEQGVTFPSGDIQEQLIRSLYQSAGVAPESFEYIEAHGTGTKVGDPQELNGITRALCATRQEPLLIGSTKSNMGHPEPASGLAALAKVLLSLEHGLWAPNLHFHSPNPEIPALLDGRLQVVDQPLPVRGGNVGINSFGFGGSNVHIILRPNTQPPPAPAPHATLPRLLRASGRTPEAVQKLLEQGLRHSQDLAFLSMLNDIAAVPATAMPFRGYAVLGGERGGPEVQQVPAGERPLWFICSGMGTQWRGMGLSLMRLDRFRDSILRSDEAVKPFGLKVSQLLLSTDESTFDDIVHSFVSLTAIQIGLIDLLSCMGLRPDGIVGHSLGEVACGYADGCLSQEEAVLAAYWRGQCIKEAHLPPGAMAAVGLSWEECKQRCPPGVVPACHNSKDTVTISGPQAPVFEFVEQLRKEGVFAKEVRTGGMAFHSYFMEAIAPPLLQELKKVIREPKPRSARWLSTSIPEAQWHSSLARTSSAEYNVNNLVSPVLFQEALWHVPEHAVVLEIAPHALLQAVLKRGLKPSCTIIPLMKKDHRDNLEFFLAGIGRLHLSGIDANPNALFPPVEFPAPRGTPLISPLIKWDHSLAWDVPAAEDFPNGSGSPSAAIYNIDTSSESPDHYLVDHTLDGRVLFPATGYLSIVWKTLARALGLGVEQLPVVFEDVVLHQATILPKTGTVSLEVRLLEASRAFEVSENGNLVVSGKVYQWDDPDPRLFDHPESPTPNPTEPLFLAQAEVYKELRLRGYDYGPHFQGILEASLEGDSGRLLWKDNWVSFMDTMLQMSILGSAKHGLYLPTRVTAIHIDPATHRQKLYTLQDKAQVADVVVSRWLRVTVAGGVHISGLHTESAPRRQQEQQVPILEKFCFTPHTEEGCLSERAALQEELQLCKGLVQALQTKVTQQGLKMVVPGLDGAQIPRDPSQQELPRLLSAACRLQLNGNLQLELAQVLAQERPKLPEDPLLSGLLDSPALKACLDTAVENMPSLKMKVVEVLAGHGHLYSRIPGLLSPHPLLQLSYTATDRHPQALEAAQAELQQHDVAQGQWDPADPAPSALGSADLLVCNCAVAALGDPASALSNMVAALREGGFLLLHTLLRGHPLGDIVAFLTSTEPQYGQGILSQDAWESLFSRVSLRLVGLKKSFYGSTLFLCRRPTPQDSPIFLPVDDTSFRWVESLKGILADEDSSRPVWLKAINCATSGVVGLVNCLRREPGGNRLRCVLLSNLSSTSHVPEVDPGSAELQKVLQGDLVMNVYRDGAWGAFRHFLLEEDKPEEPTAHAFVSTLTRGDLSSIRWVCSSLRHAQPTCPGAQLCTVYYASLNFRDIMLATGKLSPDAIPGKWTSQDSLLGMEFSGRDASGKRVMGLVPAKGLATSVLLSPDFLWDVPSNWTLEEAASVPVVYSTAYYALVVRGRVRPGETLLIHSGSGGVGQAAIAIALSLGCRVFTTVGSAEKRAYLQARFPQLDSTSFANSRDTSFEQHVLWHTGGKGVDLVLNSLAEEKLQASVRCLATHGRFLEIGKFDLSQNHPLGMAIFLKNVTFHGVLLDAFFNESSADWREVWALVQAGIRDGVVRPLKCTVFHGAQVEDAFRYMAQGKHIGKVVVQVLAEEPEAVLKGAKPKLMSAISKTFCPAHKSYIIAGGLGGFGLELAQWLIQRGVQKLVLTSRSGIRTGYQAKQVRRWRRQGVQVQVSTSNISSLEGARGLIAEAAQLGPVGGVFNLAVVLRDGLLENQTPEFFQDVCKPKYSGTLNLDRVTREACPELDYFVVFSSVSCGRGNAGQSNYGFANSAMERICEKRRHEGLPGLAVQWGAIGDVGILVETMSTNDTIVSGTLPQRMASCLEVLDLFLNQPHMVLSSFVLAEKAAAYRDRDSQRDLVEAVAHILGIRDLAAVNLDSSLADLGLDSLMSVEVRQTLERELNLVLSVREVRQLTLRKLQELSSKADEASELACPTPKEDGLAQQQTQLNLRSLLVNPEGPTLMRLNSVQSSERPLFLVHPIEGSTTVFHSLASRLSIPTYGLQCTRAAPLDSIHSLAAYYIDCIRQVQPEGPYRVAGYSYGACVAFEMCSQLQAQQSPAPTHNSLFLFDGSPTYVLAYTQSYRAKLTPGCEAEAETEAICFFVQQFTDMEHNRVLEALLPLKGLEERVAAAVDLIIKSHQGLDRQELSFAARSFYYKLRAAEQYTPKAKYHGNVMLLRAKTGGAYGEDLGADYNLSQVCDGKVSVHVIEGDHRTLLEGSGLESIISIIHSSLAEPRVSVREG

O=[N+]([O-])/N=C1\NCCN1Cc1ccc(Cl)nc1
active: [9] 12.2 µM | [11] 39.8 µM | [12] 34.6 µM | [13] 26.3 µM | [16] 23.6 µM | [17] 26.9 µM | [18] 15.9 µM
not listed: [19]
inactive: all other assays above

Oc1cc(Cl)ccc1Oc1ccc(Cl)cc1Cl
inactive: [2] | [3] | [4] | [7] | [8] | [9] | [10] | [11] | [12] | [13] | [14] | [16] | [17] | [18]
active: [10] 85.2 µM | [11] 90.2 µM | [12] 85.1 µM | [16] 10.1 µM | [17] 0.067 µM

Oc1ccc(Cl)cc1Cc1ccccc1
inactive: [2] | [3] | [7] | [8] | [9] | [10] | [11] | [12] | [13] | [14] | [16] | [17] | [18]
active: [1] 78 µM | [4] 39.9 µM | [10] 50.5 µM | [13] 82.3 µM | [15] 78 µM | [17] 91.5 µM and 87.9 µM

O=C(O)COc1ccc(Cl)cc1Cl
not listed: [1] | [5] | [6] | [15] | [19]
inactive: all other assays above

CC(C)N(C(=O)COc1nnc(C(F)(F)F)s1)c1ccc(F)cc1
active: [12] 40.7 µM
not listed: [1] | [11] | [15] | [19]
inactive: all other assays above

N#Cc1c(Cl)c(Cl)c(Cl)c(C#N)c1Cl
active: [19] 35.5 µM | [10] 13.5 µM | [11] 65.7 µM | [12] 36.6 µM | [13] 50 µM | [14] 21.2 µM | [17] 15.2 µM
not listed: [1] | [15]
inactive: all other assays above

CCC(C)Nc1c([N+](=O)[O-])cc(C(C)(C)C)cc1[N+](=O)[O-] (stereo not given)
active: [3] 78.1 µM | [4] 87.1 µM | [7] 88.3 µM | [18] 13 µM
not listed: [1] | [15] | [19]
inactive: all other assays above

COc1nn(CSP(=S)(OC)OC)c(=O)s1
active: [2] 33.1 µM | [4] 40.2 µM | [5] 11.5 µM | [6] 21.4 µM | [7] 38.2 µM
not listed: [1] | [15]
inactive: all other assays above

CCC(C)(C)C(=O)OC1=C(c2ccc(Cl)cc2Cl)C(=O)OC12CCCCC2
active: [4] 0.739 µM | [7] 0.593 µM | [19] 15.1 µM | [12] 66.4 µM
inactive: all other assays above

CC1(C)C(C=C(Cl)Cl)C1C(=O)OC(C#N)c1ccc(F)c(Oc2ccccc2)c1 (stereo not given)
active: [18] 24.5 µM
not listed: [1] | [15] | [19]
inactive: all other assays above

CCCN(CCC)c1c([N+](=O)[O-])cc(C(F)(F)F)cc1[N+](=O)[O-]
not listed: [2] | [3] | [4] | [5] | [6] | [19]
inactive: all other assays above

C[C@H]1[C@H](c2ccc(Cl)cc2)SC(=O)N1C(=O)NC1CCCCC1
active: [8] 90.5 µM | [9] 71.6 µM | [11] 66.2 µM | [12] 75 µM | [14] 83.2 µM | [16] 75.8 µM | [18] 32.8 µM
not listed: [19]
inactive: all other assays above

CCCN(CCOc1c(Cl)cc(Cl)cc1Cl)C(=O)n1ccnc1
inactive: [8] | [17]
active: [2] 0.0122 µM | [3] 0.355 µM | [4] 0.0358 µM | [7] 0.211 µM | [9] 30.5 µM | [10] 89.8 µM | [11] 32.1 µM | [12] 33 µM | [13] 85.2 µM | [14] 88.7 µM | [16] 45.8 µM | [18] 3.22 µM
